Measured values taken from PubChem BioAssay (NCI).
Values joined by “and” are separate entries in the source; they are usually repeats but may differ in a detail not shown here. Equal values may be shown once. This is part of a sample that, as a whole, favours compounds with a hit. Of some 83,000 tested, about 20% had one in any assay.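 Percent growth is the endpoint: 0 to 100 indicates growth inhibition (40 means 60% inhibition), 0 means no net growth, and negative values indicate cell death.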 More than one record can exist for a structure, and the calls need not agree. Active and inactive are the calls of the source. How the source made its calls: active means growth percent below 10; inactive means the rest.

How the values were obtained:
Assay in all cases: NCI-60 one-dose screen, 48 h (100 = growth as untreated, 0 = no growth, -100 = all killed)
HCT-15 colon = tested on: HCT-15 colon
HT29 colon = tested on: HT29 colon
SNB-75 CNS = settings: 10 µM unless noted
SNB-19 CNS = tested on: SNB-19 CNS
U251 CNS = tested on: U251 CNS
PC-3 prostate = tested on: PC-3 prostate
SK-MEL-5 melanoma = tested on: SK-MEL-5 melanoma
UACC-62 melanoma = tested on: UACC-62 melanoma
LOX IMVI melanoma = tested on: LOX IMVI melanoma
SK-MEL-28 melanoma = tested on: SK-MEL-28 melanoma
SK-MEL-2 melanoma = tested on: SK-MEL-2 melanoma
EKVX NSCLC = tested on: EKVX NSCLC
SN12C renal = settings: 10 µM unless noted
UO-31 renal = tested on: UO-31 renal
TK-10 renal = tested on: TK-10 renal
ACHN renal = tested on: ACHN renal
CAKI-1 renal = tested on: CAKI-1 renal
A498 renal = settings: 10 µM unless noted
CCRF-CEM leukemia = tested on: CCRF-CEM leukemia
MOLT-4 leukemia = settings: 10 µM unless noted

COC(=O)/C=C/c1cc(O)c2c(c1)C(C(=O)OC)C(c1ccc(O)c(O)c1)O2 (stereo not drawn)
growth (HCT-15 colon; 10 µM unless noted): 16.7% (inactive) and 16.2% (inactive) | growth (HT29 colon; 10 µM unless noted): 22.8% (inactive) and 16.3% (inactive) | growth (SNB-75 CNS): 52.9% (inactive) and 37.5% (inactive) | growth (SNB-19 CNS; 10 µM unless noted): 35.7% (inactive) and 37.2% (inactive) | growth (U251 CNS; 10 µM unless noted): 20.7% (inactive) and 14.9% (inactive) | growth (PC-3 prostate; 10 µM unless noted): 20.3% (inactive) and 17% (inactive) | growth (SK-MEL-5 melanoma; 10 µM unless noted): 3.62% (active) and -13.7% (active) | growth (UACC-62 melanoma; 10 µM unless noted): 25.9% (inactive) and 31.2% (inactive) | growth (LOX IMVI melanoma; 10 µM unless noted): 20.8% (inactive) and 16.3% (inactive) | growth (SK-MEL-28 melanoma; 10 µM unless noted): 55.3% (inactive) and 53% (inactive) | growth (SK-MEL-2 melanoma; 10 µM unless noted): 50.6% (inactive) and 49.3% (inactive) | growth (EKVX NSCLC; 10 µM unless noted): 35.2% (inactive) and 38.2% (inactive) | growth (SN12C renal): 29.5% (inactive) and 24.6% (inactive) | growth (UO-31 renal; 10 µM unless noted): 38.1% (inactive) and 40.4% (inactive) | growth (TK-10 renal; 10 µM unless noted): 55% (inactive) and 51.8% (inactive) | growth (ACHN renal; 10 µM unless noted): 26.2% (inactive) and 27.2% (inactive) | growth (CAKI-1 renal; 10 µM unless noted): 17.5% (inactive) and 18.5% (inactive) | growth (A498 renal): 18.2% (inactive) and 6.71% (active) | growth (CCRF-CEM leukemia; 10 µM unless noted): 13.5% (inactive) and 16% (inactive) | growth (MOLT-4 leukemia): 17.8% (inactive) and 21.7% (inactive)

COc1ccc(Cl)cc1C(=O)NCCc1ccc(S(=O)(=O)NC(=O)NC2CCCCC2)cc1
growth (HCT-15 colon; 10 µM): 109% (inactive) and 108% (inactive) | growth (HCT-15 colon; 100 µM): 42.6% (inactive) | growth (HT29 colon; 10 µM): 127% (inactive) and 131% (inactive) | growth (HT29 colon; 100 µM): 77% (inactive) | growth (SNB-19 CNS; 10 µM): 104% (inactive) and 97.9% (inactive) | growth (SNB-19 CNS; 100 µM): 68.5% (inactive) | growth (U251 CNS; 10 µM): 94.3% (inactive) and 98.7% (inactive) | growth (U251 CNS; 100 µM): 60.3% (inactive) | growth (PC-3 prostate; 10 µM): 93.2% (inactive) and 110% (inactive) | growth (PC-3 prostate; 100 µM): 52.8% (inactive) | growth (SK-MEL-5 melanoma; 10 µM): 101% (inactive) and 96.2% (inactive) | growth (SK-MEL-5 melanoma; 100 µM): 45.5% (inactive) | growth (UACC-62 melanoma; 10 µM): 83.8% (inactive) and 92.1% (inactive) | growth (UACC-62 melanoma; 100 µM): 51.2% (inactive) | growth (LOX IMVI melanoma; 10 µM): 102% (inactive) and 95.9% (inactive) | growth (LOX IMVI melanoma; 100 µM): 64.7% (inactive) | growth (SK-MEL-28 melanoma; 10 µM): 132% (inactive) and 118% (inactive) | growth (SK-MEL-28 melanoma; 100 µM): 57.5% (inactive) | growth (SK-MEL-2 melanoma; 10 µM): 113% (inactive) | growth (SK-MEL-2 melanoma; 100 µM): 75.8% (inactive) | growth (EKVX NSCLC; 10 µM): 95.5% (inactive) and 99.6% (inactive) | growth (EKVX NSCLC; 100 µM): 58.6% (inactive) | growth (UO-31 renal; 10 µM): 96.2% (inactive) and 79.1% (inactive) | growth (UO-31 renal; 100 µM): 40.6% (inactive) | growth (TK-10 renal; 10 µM): 115% (inactive) and 99.1% (inactive) | growth (TK-10 renal; 100 µM): 92.1% (inactive) | growth (ACHN renal; 10 µM): 96.9% (inactive) and 101% (inactive) | growth (ACHN renal; 100 µM): 54.8% (inactive) | growth (CAKI-1 renal; 10 µM): 94.5% (inactive) and 94.3% (inactive) | growth (CAKI-1 renal; 100 µM): 56.7% (inactive) | growth (A498 renal): 73.2% (inactive) | growth (CCRF-CEM leukemia; 10 µM): 86.3% (inactive) and 95.1% (inactive) | growth (CCRF-CEM leukemia; 100 µM): 64.1% (inactive)

CC(C)N=c1cc2n(-c3ccc(Cl)cc3)c3ccccc3nc-2cc1Nc1ccc(Cl)cc1
growth (HCT-15 colon; 10 µM unless noted): 14.9% (inactive) and 21% (inactive) and 6.17% (active) | growth (HT29 colon; 10 µM unless noted): 0.808% (active) and 6.25% (active) and -28.1% (active) | growth (SNB-75 CNS): 68.1% (inactive) and 53.7% (inactive) and 24.1% (inactive) | growth (SNB-19 CNS; 10 µM unless noted): 49.1% (inactive) and 60.7% (inactive) and 36.4% (inactive) | growth (U251 CNS; 10 µM unless noted): 13.7% (inactive) and 33.5% (inactive) and 6.42% (active) | growth (PC-3 prostate; 10 µM unless noted): 22.2% (inactive) and 29.7% (inactive) and 8.73% (active) | growth (SK-MEL-5 melanoma; 10 µM unless noted): 4.95% (active) and 12% (inactive) and -72.9% (active) | growth (UACC-62 melanoma; 10 µM unless noted): 36% (inactive) and 34.9% (inactive) and 32.9% (inactive) | growth (LOX IMVI melanoma; 10 µM unless noted): -20.7% (active) and -48.6% (active) and -80.9% (active) | growth (SK-MEL-28 melanoma; 10 µM unless noted): 67.7% (inactive) and 72.8% (inactive) and 57.9% (inactive) | growth (SK-MEL-2 melanoma; 10 µM unless noted): -32.7% (active) and 0.294% (active) and -36.1% (active) | growth (EKVX NSCLC; 10 µM unless noted): 39.6% (inactive) and 23% (inactive) and 12.3% (inactive) | growth (SN12C renal): 16.9% (inactive) and 25.6% (inactive) and 1.46% (active) | growth (UO-31 renal; 10 µM unless noted): 27.9% (inactive) and -17% (active) and -5.99% (active) | growth (TK-10 renal; 10 µM unless noted): 26.2% (inactive) and 58.6% (inactive) and 5.66% (active) | growth (ACHN renal; 10 µM unless noted): 27.2% (inactive) and 30.9% (inactive) and 17.8% (inactive) | growth (CAKI-1 renal; 10 µM unless noted): 40.5% (inactive) and 22.6% (inactive) and 5.83% (active) | growth (A498 renal): 74.8% (inactive) and 18.4% (inactive) | growth (CCRF-CEM leukemia; 10 µM unless noted): 15% (inactive) and 28.5% (inactive) and 1.85% (active) | growth (MOLT-4 leukemia): 6.96% (active) and 15.3% (inactive) and -11.7% (active)

O=C(N/N=C/c1ccc2c(c1)OCO2)c1ccncc1
growth (HCT-15 colon; 10 µM unless noted): 106% (inactive) and 104% (inactive) | growth (HT29 colon; 10 µM unless noted): 101% (inactive) and 105% (inactive) | growth (SNB-75 CNS): 77.9% (inactive) and 98.4% (inactive) | growth (SNB-19 CNS; 10 µM unless noted): 111% (inactive) and 103% (inactive) | growth (U251 CNS; 10 µM unless noted): 104% (inactive) | growth (PC-3 prostate; 10 µM unless noted): 104% (inactive) and 88.5% (inactive) | growth (SK-MEL-5 melanoma; 10 µM unless noted): 105% (inactive) | growth (UACC-62 melanoma; 10 µM unless noted): 91.3% (inactive) and 97.5% (inactive) | growth (LOX IMVI melanoma; 10 µM unless noted): 97.4% (inactive) and 101% (inactive) | growth (SK-MEL-28 melanoma; 10 µM unless noted): 103% (inactive) and 106% (inactive) | growth (SK-MEL-2 melanoma; 10 µM unless noted): 110% (inactive) and 108% (inactive) | growth (EKVX NSCLC; 10 µM unless noted): 104% (inactive) and 101% (inactive) | growth (SN12C renal): 94.4% (inactive) and 98.4% (inactive) | growth (UO-31 renal; 10 µM unless noted): 82.8% (inactive) and 79.4% (inactive) | growth (TK-10 renal; 10 µM unless noted): 91.2% (inactive) and 111% (inactive) | growth (ACHN renal; 10 µM unless noted): 107% (inactive) and 103% (inactive) | growth (CAKI-1 renal; 10 µM unless noted): 97.2% (inactive) and 97.5% (inactive) | growth (A498 renal): 98% (inactive) and 94% (inactive) | growth (CCRF-CEM leukemia; 10 µM unless noted): 113% (inactive) and 101% (inactive) | growth (MOLT-4 leukemia): 133% (inactive)
